Source: PubChem BioAssay (EPA / NIEHS)
The source holds several records for some structures; these can differ, active in one and inactive in another. Activity calls are given as the source filed them. The calls were made as follows: active = hit-call score of the fitted dose curve at least 0.9, where 1 is the maximum; inactive = score below 0.9.

Legend:
[1] = BSK_hDFCGF_SRB: Viability Assessment in the BioMAP Diversity Plus: hDFCGF Assay (AID 2283061); conditions: primary human foreskin fibroblasts;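 also: cells exposed to compound for 24 h before the read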
How it was run: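 Cells were dosed with test chemical, cultured 24 h, fixed with 10% TCA, then stained with 0.1% SRB and read at 560 nm. The fibroblasts were human foreskin primary cells, and DMSO served as baseline.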

[2] = read-out: TIMP metallopeptidase inhibitor 1 (TIMP1), TIMP1 (gene 7076); assay: BSK_hDFCGF_TIMP1: BioMAP Diversity Plus: hDFCGF Assay for TIMP metallopeptidase inhibitor 1 (TIMP1) Biomarker Activity (AID 2283062); conditions: primary human foreskin fibroblasts; actives raise or lower the signal
How it was run: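 Fibroblasts from human foreskin are treated with test chemical and harvested at 24 h. TIMP-1 is quantified by ELISA, and gain or loss of signal is scored against DMSO.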

[3] = read-out: Matrix Metallopeptidase 1 (MMP1), MMP1 (gene 4312); assay: BSK_hDFCGF_MMP1: BioMAP Diversity Plus: hDFCGF Assay for Matrix Metallopeptidase 1 (MMP1) Biomarker Activity (AID 2283064); conditions: primary human foreskin fibroblasts; actives raise or lower the signal
How it was run: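 Human foreskin fibroblasts exposed to chemical for 24 h; MMP1 detected by ELISA, with DMSO as baseline for bidirectional fitting.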

[4] = read-out: Vascular cell adhesion molecule 1 (VCAM1), VCAM1 (gene 7412); assay: BSK_hDFCGF_VCAM1: BioMAP Diversity Plus: hDFCGF Assay for Vascular cell adhesion molecule 1 (VCAM1) Biomarker Activity (AID 2283065); conditions: primary human foreskin fibroblasts; actives raise or lower the signal;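 as to AC50: VCAM-1 protein level quantified by ELISA after 24 h chemical exposure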
How it was run: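 Cells are dosed, cultured for 24 h, then VCAM-1 is quantified by ELISA; signal increases and decreases are both fitted relative to DMSO.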

[5] = read-out: Plasminogen activator inhibitor-1 (PAI1), SERPINE1 (gene 5054); assay: BSK_hDFCGF_PAI1: BioMAP Diversity Plus: hDFCGF Assay for Plasminogen activator inhibitor-1 (PAI1) Biomarker Activity (AID 2283066); conditions: primary human foreskin fibroblasts; actives raise or lower the signal
How it was run: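 PAI-1 levels in human dermal foreskin fibroblasts were quantified by ELISA 24 h after dosing, with gain or loss analysed against DMSO. Overt cytotoxicity was checked by sulforhodamine B total-protein staining in parallel cultures.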

[6] = read-out: Intercellular Adhesion Molecule 1 (ICAM1), ICAM1 (gene 3383); assay: BSK_KF3CT_ICAM1: BioMAP Diversity Plus: KF3CT Assay for Intercellular Adhesion Molecule 1 (ICAM1) Biomarker Activity (AID 2283067); conditions: primary human keratinocytes with fibroblasts; actives raise or lower the signal
How it was run: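 Dose the keratinocyte/fibroblast co-culture, wait 24 h, measure ICAM-1 by ELISA, then fit increases or decreases against DMSO. Cytotoxicity is checked in parallel cultures by SRB total-protein staining.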

[7] = read-out: Interferon-gamma inducible Protein 10 (IP10), CXCL10 (gene 3627); assay: BSK_KF3CT_IP10: BioMAP Diversity Plus: KF3CT Assay for Interferon-gamma inducible Protein 10 (IP10) Biomarker Activity (AID 2283068); conditions: primary human keratinocytes with fibroblasts; actives raise or lower the signal
How it was run: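 Human keratinocyte plus foreskin fibroblast primary co-culture exposed to test chemical for 24 h; IP-10 measured by ELISA. Concentration-response fitted bidirectionally against DMSO control as baseline.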

[8] = read-out: Interleukin-1 alpha (IL1a), IL1A (gene 3552); assay: BSK_KF3CT_IL1a: BioMAP Diversity Plus: KF3CT Assay for Interleukin-1 alpha (IL1a) Biomarker Activity (AID 2283070); conditions: primary human keratinocytes with fibroblasts; actives raise or lower the signal
How it was run: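 Readout is IL-1a level by ELISA, compared bidirectionally with DMSO as baseline. Cells: human keratinocytes co-cultured with foreskin fibroblasts, harvested 24 h post-dose.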

[9] = read-out: C-C motif chemokine 2 (Homo sapiens) (UniProt P13500); assay: BSK_KF3CT_MCP1: BioMAP Diversity Plus: KF3CT Assay for Monocyte Chemoattractant Protein 1 (MCP1/CCL2) Biomarker Activity (AID 2283073); conditions: primary human keratinocytes with fibroblasts; actives raise or lower the signal
How it was run: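 Keratinocytes and foreskin fibroblasts were co-cultured, dosed with chemical, and sampled 24 h later. MCP-1 was quantified by ELISA, and the endpoint was analyzed with bidirectional fitting using DMSO as negative control.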

[10] = read-out: Matrix Metallopeptidase 9 (MMP9), MMP9 (gene 4318); assay: BSK_KF3CT_MMP9: BioMAP Diversity Plus: KF3CT Assay for Matrix Metallopeptidase 9 (MMP9) Biomarker Activity (AID 2283074); conditions: primary human keratinocytes with fibroblasts; actives raise or lower the signal;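 as to AC50: MMP9 protein level quantified by ELISA in the co-culture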
How it was run: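 Values come from bidirectional fitting relative to DMSO of MMP-9 levels, which were measured by ELISA. Measurements were taken 24 h after chemical dosing of a keratinocyte and foreskin fibroblast co-culture.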

[11] = read-out: urokinase plasminogen activator (uPA), PLAU (gene 5328); assay: BSK_KF3CT_uPA: BioMAP Diversity Plus: KF3CT Assay for urokinase plasminogen activator (uPA) Biomarker Activity (AID 2283075); conditions: primary human keratinocytes with fibroblasts; actives raise or lower the signal
How it was run: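 Values derive from bidirectional fitting against DMSO controls. Keratinocyte/foreskin fibroblast co-cultures received chemical; 24 h later uPA was detected by ELISA, with SRB total-protein staining in parallel wells for overt cytotoxicity.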

CD40, CD40 (gene 958) = assay: BSK_LPS_CD40: BioMAP Diversity Plus: LPS Assay for CD40 Biomarker Activity (AID 2283076); conditions: primary human HUVEC with PBMC; actives raise or lower the signal
How it was run: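 CD40 signal, measured by ELISA, is fitted in both directions relative to DMSO vehicle. The system is an LPS-driven human vascular primary co-culture of endothelial cells and PBMC, sampled 24 h after compound addition.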

[12] = read-out: E-selectin (Homo sapiens) (UniProt P16581); assay: BSK_LPS_Eselectin: BioMAP Diversity Plus: LPS Assay for Eselectin Biomarker Activity (AID 2283077); conditions: primary human HUVEC with PBMC; actives raise or lower the signal
How it was run: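 Signal of E-selectin, detected by ELISA, served as the endpoint; cells were umbilical vein endothelium with PBMC, read 24 h after treatment. DMSO defined baseline, and both increases and decreases were fitted.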

[13] = read-out: Interleukin-8 (IL8), CXCL8 (gene 3576); assay: BSK_LPS_IL8: BioMAP Diversity Plus: LPS Assay for Interleukin-8 (IL8) Biomarker Activity (AID 2283078); conditions: primary human HUVEC with PBMC; actives raise or lower the signal
How it was run: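 Endothelial cells and PBMC from human donors are co-cultured, treated with chemicals and LPS, then assayed for IL-8 by ELISA after 24 h. Parallel SRB staining (0.1% SRB after 10% TCA fixation, 560 nm) flags cytotoxicity.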

[14] = BSK_LPS_SRB: Viability Assessment in the BioMAP Diversity Plus: LPS Assay (AID 2283079); conditions: primary human HUVEC with PBMC;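 also: total protein by sulforhodamine B absorbance as a cytotoxicity measure; measured one day after compound addition; fitted in both directions against DMSO so loss or gain of signal counts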
How it was run: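 Overt cytotoxicity was gauged by sulforhodamine B total-protein staining in a primary human vascular endothelial and mononuclear cell co-culture 24 h post-dosing. Activity was fitted in both directions relative to DMSO.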

[15] = read-out: Monokine induced gamma interferon (MIG), CXCL9 (gene 4283); assay: BSK_hDFCGF_MIG: BioMAP Diversity Plus: hDFCGF Assay for Monokine induced gamma interferon (MIG) Biomarker Activity (AID 2283063); conditions: primary human foreskin fibroblasts; actives raise or lower the signal
How it was run: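 MIG signal, determined by ELISA, reflects 24 h chemical exposure of human skin primary fibroblasts. DMSO serves as negative control and baseline.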

[16] = read-out: TIMP metallopeptidase inhibitor 2 (TIMP2), TIMP2 (gene 7077); assay: BSK_KF3CT_TIMP2: BioMAP Diversity Plus: KF3CT Assay for TIMP metallopeptidase inhibitor 2 (TIMP2) Biomarker Activity (AID 2283071); conditions: primary human keratinocytes with fibroblasts; actives raise or lower the signal
How it was run: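 TIMP-2 measured by ELISA at 24 h in human keratinocyte/fibroblast primary co-cultures exposed to chemicals. Both increases and decreases were fitted against DMSO. Parallel cultures were stained with SRB for total protein as an overt-cytotoxicity check.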

[17] = BSK_KF3CT_SRB: Viability Assessment in the BioMAP Diversity Plus: KF3CT Assay (AID 2283069); conditions: primary human keratinocytes with fibroblasts;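 also: fitted for both signal gain and loss against DMSO baseline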
How it was run: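 Overt cytotoxicity is assessed as total protein by sulforhodamine B staining in parallel human skin co-cultures at 24 h after dosing. DMSO serves as negative control and baseline.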

[18] = read-out: Interleukin-1 alpha (IL1a), IL1A (gene 3552); assay: BSK_LPS_IL1a: BioMAP Diversity Plus: LPS Assay for Interleukin-1 alpha (IL1a) Biomarker Activity (AID 2283080); conditions: primary human HUVEC with PBMC; actives raise or lower the signal
How it was run: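 Measured: IL-1 alpha via ELISA at 24 h in LPS-activated human umbilical vein endothelium–PBMC co-culture. Baseline: DMSO, bidirectional fitting.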

Measured: AC50

Chain of E-selectin (Homo sapiens) (P16581 whole entry, looked up): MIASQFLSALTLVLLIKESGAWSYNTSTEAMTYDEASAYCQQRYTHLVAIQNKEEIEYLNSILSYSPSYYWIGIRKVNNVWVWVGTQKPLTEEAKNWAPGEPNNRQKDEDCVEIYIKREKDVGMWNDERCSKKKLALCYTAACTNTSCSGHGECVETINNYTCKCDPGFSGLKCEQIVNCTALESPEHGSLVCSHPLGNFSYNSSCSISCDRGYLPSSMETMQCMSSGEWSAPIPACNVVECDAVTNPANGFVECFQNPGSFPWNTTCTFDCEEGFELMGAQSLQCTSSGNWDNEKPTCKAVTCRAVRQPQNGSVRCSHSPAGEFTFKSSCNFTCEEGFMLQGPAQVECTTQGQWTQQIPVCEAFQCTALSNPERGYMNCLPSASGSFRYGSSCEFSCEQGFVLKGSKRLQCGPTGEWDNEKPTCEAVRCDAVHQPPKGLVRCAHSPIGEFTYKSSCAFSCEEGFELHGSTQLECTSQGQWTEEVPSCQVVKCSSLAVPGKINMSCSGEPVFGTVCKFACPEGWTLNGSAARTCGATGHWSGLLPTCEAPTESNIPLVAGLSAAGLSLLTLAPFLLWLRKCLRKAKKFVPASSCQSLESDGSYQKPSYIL

CCCCC(CC)C(=O)OCCOCCOCCOCCOC(=O)C(CC)CCCC (configuration not stated)
not listed: [15] | [16] | [17] | [18]
inactive: all other assays above

CN(Cc1cnc2nc(N)nc(N)c2n1)c1ccc(C(=O)N[C@@H](CCC(=O)O)C(=O)O)cc1
inactive: [1] | [2] | [15] | [3] | [4] | [5] | [6] | [7] | [8] | [16] | [9] | [10] | [11] | CD40, CD40 (gene 958) | [12] | [13] | [14]
active: [11] 4.77 µM

Cc1[nH]nc2c1N=C(c1ccccc1Cl)c1cc([N+](=O)[O-])ccc1N2
active: [3] 2.47 µM | [5] 5.16 µM | [10] 4.48 µM | CD40, CD40 (gene 958) 4.82 µM | [12] 6.04 µM | [13] 7.23 µM | [14] 2.08 µM
not listed: [15] | [17] | [18]
inactive: all other assays above

CCCCC=O
not listed: [16] | [18]
inactive: all other assays above

CCCCCCCCCCCCCCCCCC[N+](C)(C)Cc1ccccc1
active: [1] 0.556 µM | [2] 0.553 µM | [15] 1.86 µM | [3] 3.93 µM | [4] 0.715 µM | [5] 0.636 µM | [6] 5.58 µM | [8] 4.24 µM | [9] 6.52 µM | [10] 2.75 µM | [11] 2.95 µM | CD40, CD40 (gene 958) 2.74 µM | [12] 2.87 µM | [13] 5.17 µM | [14] 2.66 µM

Cc1ccc(N=Nc2c(O)ccc3ccccc23)c(C)c1
active: [4] 5.25 µM
not listed: [7] | [16] | [17]
inactive: all other assays above
